From PubChem BioAssay (NCI)
The panel holds about 83,000 compounds, 20% with a hit somewhere; the sample as a whole holds those more often.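 Testing used 96-well plates and a 48-hour single-concentration exposure. Example: -40 means 40% of the starting cells died.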 Values without a mark were called inactive. The source made the active and inactive calls. Rule for the calls: active = growth percent below 10; inactive = the rest.

Tests used:
Assay in all cases: NCI-60 one-dose screen, 48 h (100 = growth as untreated, 0 = no growth, -100 = all killed)
Conditions in all cases: 10 µM unless noted
SR leukemia = test system: SR leukemia
RPMI-8226 leukemia = test system: RPMI-8226 leukemia
OVCAR-8 ovarian = test system: OVCAR-8 ovarian
OVCAR-5 ovarian = test system: OVCAR-5 ovarian
OVCAR-4 ovarian = test system: OVCAR-4 ovarian
SK-OV-3 ovarian = test system: SK-OV-3 ovarian
IGROV1 ovarian = test system: IGROV1 ovarian
OVCAR-3 ovarian = test system: OVCAR-3 ovarian
HS 578T breast = test system: HS 578T breast
NCI/ADR-RES ovarian = test system: NCI/ADR-RES ovarian
T-47D breast = test system: T-47D breast
BT-549 breast = test system: BT-549 breast
MDA-MB-435 melanoma = test system: MDA-MB-435 melanoma
SW-620 colon = test system: SW-620 colon
MCF7 breast = test system: MCF7 breast
HCT-116 colon = test system: HCT-116 colon
HCC-2998 colon = test system: HCC-2998 colon
KM12 colon = test system: KM12 colon

| Structure (SMILES) | growth (SR leukemia) | growth (RPMI-8226 leukemia) | growth (OVCAR-8 ovarian) [%] | growth (OVCAR-5 ovarian) | growth (OVCAR-4 ovarian) | growth (SK-OV-3 ovarian) [%] | growth (IGROV1 ovarian) [%] | growth (OVCAR-3 ovarian) | growth (HS 578T breast) [%] | growth (NCI/ADR-RES ovarian) | growth (T-47D breast) | growth (BT-549 breast) | growth (MDA-MB-435 melanoma) | growth (SW-620 colon) | growth (MCF7 breast) | growth (HCT-116 colon) | growth (HCC-2998 colon) | growth (KM12 colon) |
| --- | --- | --- | --- | --- | --- | --- | --- | --- | --- | --- | --- | --- | --- | --- | --- | --- | --- | --- |
| c1cc(OCCCCCOc2cccc(-c3nc4ccccc4[nH]3)c2)cc(-c2nc3ccccc3[nH]2)c1 | -24.8% (active) | -47.1% (active) | 15.7 | 1.07% (active) | 8.16% (active) | 23.9 | 10.8 | 16.8% | 25.3 | 0.274% (active) | 12.2% | 6.65% (active) | 8.32% (active) | 12.7% | -2.42% (active) | 7.44% (active) | 14.2% | 8.91% (active) |
| C[C@H]1[C@H](C)CC[C@]2(C(=O)NCCNCCN)CC[C@]3(C)C(=CC[C@@H]4[C@@]5(C)CCC(=O)C(C)(C)[C@@H]5CC[C@]43C)[C@H]12 | -38.7% (active) | -16.3% (active) | 33.6 | 94.1% | 77.4% | 87.4 | 52.7 | 9.12% (active) | 72.5 | 88.2% | 39.8% | 92.3% | -75.7% (active) | -74.7% (active) | 12.6% | -51.8% (active) | -43.7% (active) | 11.4% |
| S=c1ccnc[nH]1 | 131% | 110% | 100 | 101% | 117% | 113 | 110 | 111% | 113 | 100% | 125% | 106% | 113% | 108% | 107% | 96.8% | 104% | 109% |
| CCOc1ccc(NC(=O)Nc2ccc(OCC)cc2)cc1 | 99.4% | 109% | 103 | 111% | 112% | 103 | 110 | 105% | 101 | 106% | 95.7% | 113% | 109% | 116% | 94.5% | 106% | 103% | 102% |
| Cc1nc2sc(C(=O)Nc3cccc4ccccc34)c(N)c2cc1C(=O)c1ccccc1 | 7.17% (active) | 15.6% | 23.7 | 32.3% | 51.8% | 39.7 | 24.8 | -26.4% (active) | 11.9 | 12.9% | 53.7% | 15.2% | -53% (active) | 21.9% | 17.9% | 11.3% | 10.3% | 19.1% |
| CCCCO[C@@H]1C=C2[C@H]3CC(C)(C)C(=O)C[C@]3(C(=O)O[C@@H]3O[C@H](CO[C@@H]4O[C@H](CO)[C@@H](OC5OC(C)C(O)C(O)C5O)[C@H](O)[C@H]4O)[C@@H](O)[C@H](O)[C@H]3O)CC[C@@]2(C)[C@]2(C)CC[C@H]3C(C)(C)C(=O)CC[C@]3(C)[C@@H]12 (some centres undefined) | 69.9% | 20.4% | 94.4 | 96.1% | 75% | 91.8 | 69.1 | 48.7% | 85.4 | 83.8% | 67.4% | 57.6% | 51.9% | 67.5% | 55.5% | 64.9% | 82.7% | 75.2% |
| Cc1cc(N2CCN(CC(=O)Nc3ccc4c(ccn4Cc4ccccc4)c3)CC2)nc(N2CCOCC2)n1 | 107% | 67% | 68.2 | 97.9% | 84.4% | 81.9 | 76.8 | 89.3% | 82.8 | 79.4% | 59.6% | 81.5% | 92.9% | 95% | 79.8% | 72.5% | 119% | 91.3% |
| Cc1[nH]n(-c2cccc(Cl)c2)c(=O)c1/C=C1\C=c2ccccc2=CC1=O | 29.7% | 96.4% | 22.3 | 16.9% | -62.5% (active) | 15.3 | 33.9 | 63.2% | 82.2 | 75.3% | -7.69% (active) | 90.2% | 20.7% | 31% | 8.67% (active) | 8.69% (active) | -22.2% (active) | 21.2% |
